Compound activity from PubChem BioAssay.
Luc counter – Counterscreen for Luciferase (Kinase-Glo TM) Inhibition; Luciferin 4-monooxygenase (Photuris pensylvanica), Q27757; Kinase-Glo luciferase, ATP luminescence, 8 min; Potency, µM (top dose mostly 38.3 µM), for inactives: at the top dose activity change, negative = inhibition, hits mostly inhibitors; 200,000 tested, 0.28% active; AID 1379, 2008; also: potency is read from the fitted curve at half-maximal effect; % is scaled to controls: 0 for no effect and ±100 for the full control effect; nearly all actives have a fitted effect of over 60% in size
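Inhibition of Kinase-Glo luciferase light generation was assessed at 10 uM ATP in pH 7.2 imidazole buffer, with luminescence measured after eight minutes at ambient temperature.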
gsp antag – qHTS for Antagonists of gsp, the Etiologic Mutation Responsible for Fibrous Dysplasia/McCune-Albright Syndrome: qHTS; gsp-mutant cells, cAMP HTRF, 30 min; Potency, µM (top dose mostly 76.9 µM), for the others: top-dose activity change, negative = inhibition, hits mostly inhibitors; 340,000 tested, 0.4% active; AID 624288, 2012; calls by dose curve; cell line not stated here;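 also: intracellular cAMP measured with PDE inhibitor Ro 20-1724 present during compound exposure; potency is read from the fitted curve at half-maximal effect; % is scaled to controls: 0 for no effect and ±100 for the full control effect; nearly all actives have a fitted effect of over 65% in size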
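Measurement of cellular cAMP by homogeneous time-resolved fluorescence following a 30 min compound exposure at 37C. The PDE inhibitor […] was present throughout; the assay buffer was DPBS with 0.05% BSA and 0.005% Tween 20.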
RXFP1 antag – qHTS Assay for Antagonists of the Relaxin Receptor RXFP1. HEK293-RXFP1, relaxin-stimulated cAMP HTRF, 30 min; stronger effect = lower value. activity change, negative = inhibition, % at 57.5 µM. Relaxin receptor 1 (Homo sapiens), Q9HBX9. 350,000 tested, 0.59% active. AID 1259400, 2018;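 active = activity change of -60% or lower, but not beyond a set lower limit; inconclusive = change between -60% and -40%, or beyond the set limit; inactive = change above -40%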; also: % is scaled to controls: 0 for no effect and ±100 for the full control effect
Target sequence (Q9HBX9 whole entry, looked up): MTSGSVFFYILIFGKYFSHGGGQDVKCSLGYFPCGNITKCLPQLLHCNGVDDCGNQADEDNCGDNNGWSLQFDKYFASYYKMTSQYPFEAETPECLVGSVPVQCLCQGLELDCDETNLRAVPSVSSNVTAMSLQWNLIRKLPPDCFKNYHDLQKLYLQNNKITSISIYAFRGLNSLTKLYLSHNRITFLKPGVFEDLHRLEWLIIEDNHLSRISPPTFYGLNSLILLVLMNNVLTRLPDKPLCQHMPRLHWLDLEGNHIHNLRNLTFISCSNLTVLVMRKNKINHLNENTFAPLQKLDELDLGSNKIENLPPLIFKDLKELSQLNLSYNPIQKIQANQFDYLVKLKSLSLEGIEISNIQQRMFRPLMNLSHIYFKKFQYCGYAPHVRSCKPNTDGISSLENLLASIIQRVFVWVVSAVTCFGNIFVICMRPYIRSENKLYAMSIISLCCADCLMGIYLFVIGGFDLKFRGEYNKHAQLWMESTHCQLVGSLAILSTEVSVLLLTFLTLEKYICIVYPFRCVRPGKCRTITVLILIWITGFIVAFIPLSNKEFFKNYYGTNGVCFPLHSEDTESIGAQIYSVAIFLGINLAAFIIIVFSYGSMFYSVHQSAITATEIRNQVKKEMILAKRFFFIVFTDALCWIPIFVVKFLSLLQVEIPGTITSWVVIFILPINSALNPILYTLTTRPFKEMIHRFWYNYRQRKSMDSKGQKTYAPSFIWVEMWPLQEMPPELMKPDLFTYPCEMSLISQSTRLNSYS
miR-21 reporter – qHTS Assay for Modulators of miRNAs and/orActivators of miR-21; HeLa miR-21 FLuc reporter, luciferase, 48 h; Potency, µM (doses to about 38.3 µM), for the others: at the top dose activity change, positive = activation, hits mostly activators; 340,000 tested, under 10 active; AID 2288, 2010;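 also: % of control where 0% means no effect; miR-21 action dims this reporter so a rising signal means less miR-21 action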
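Using DMEM plus 10% FBS, HeLa miR-21-FLuc cells are incubated with test compounds (final up to about 40uM) for 48 hours; firefly luciferase signal is then imaged following reagent-mediated lysis.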
RXFP1 agonist – qHTS Assay for Agonists of the Relaxin Receptor RXFP1; Relaxin receptor 1 (Homo sapiens), Q9HBX9; HEK293T-RXFP1 cAMP TR-FRET, 30 min; response scale: percent of porcine relaxin response, buffer zero; Potency, µM (doses to about 57.5 µM), for the others: at the top dose activation, actives largely listed as activators; 370,000 tested, 0.3% active; AID 2676, 2010; also: potency is read from the fitted curve at half-maximal effect; % is scaled to controls: 0 for no effect and ±100 for the full control effect; nearly all actives have a fitted effect of over 60% in size
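HEK293 cells stably expressing RXFP1, treated 30 min at 37C with compounds plus PDE4 inhibitor Ro 20174; cAMP measured by HTRF TR-FRET. Normalized to buffer and 29 nM porcine relaxin; EC50 by Hill fit.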
gsp agonist – qHTS for Agonist of gsp, the Etiologic Mutation Responsible for Fibrous Dysplasia/McCune-Albright Syndrome: qHTS; Potency, µM (doses to about 76.9 µM), inactives show at the highest dose activation (cAMP increase), most hits filed as activators; AID 624287, 2012; gsp mutant cells, cAMP HTRF, 30 min; 340,000 tested, 0.13% active; active = well fitted activation curve with a large enough effect; inconclusive = small, poorly fitted or top-dose-only effect, or another doubt; inactive = no such curve, though single readings can be large or run the other way; cell line not stated here;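 also: phosphodiesterase inhibitor Ro 20-1724 added with compounds to block cAMP breakdown; potency is read from the fitted curve at half-maximal effect; nearly all actives have a fitted effect of over 60% in size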
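Cells stably selected in G418 were plated at 2000/well, grown 16-24 hr, then given compounds in DMSO with the PDE inhibitor […] (300 uM solution added) for 30 min at 37C; cAMP was read by HTRF.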
* hit, by the source's call; ! = not active in a repeat; [ ] = dose if it differs, or a comment. Sampled rows, rich in hits. Any-hit rate of the full collection: about 1%. Unless noted, calls follow the shape of the dose curve; as a rule, active = well fitted curve in the direction sought with a large enough effect; inconclusive = small, poorly fitted or top-dose-only effect, or another doubt; inactive = no such curve, though single readings can be large; an effect the other way counts as inactive or inconclusive.

For CCn1c(SCc2ccc(F)cc2Cl)nc(=O)c2c(C(=O)OC)cc(C3CC3)nc21 the results were RXFP1 antag -83.5*, miR-21 reporter 27.1% and RXFP1 agonist 0.0%.
For CCn1nc(C)c2c(-c3ccccc3)cc(=O)n(C(C)C(=O)NCCC(C)C)c21 (stereo not drawn) the results were RXFP1 antag -26.2, miR-21 reporter -4.1% and RXFP1 agonist -1.8%.
CCOC(=O)C(=O)Nc1cc(C)on1 was read as Luc counter 12.6µM*, gsp antag 12.5%, RXFP1 antag -20.8, miR-21 reporter -55.8%, RXFP1 agonist -2.2% and gsp agonist 0.5%[15.4 µM].
Screening Cc1cccc(NC(=O)CSc2ccc3nnc(-c4cccnc4)n3n2)c1 returned gsp antag 20.8%, RXFP1 antag -1.8, miR-21 reporter -11.6%, RXFP1 agonist inconclusive and gsp agonist 24.2%[15.4 µM].
`Cc1ccc(C)c(CN2C(=O)c3ccccc3S(=O)c3ccc(C(=O)NCc4ccco4)cc32)c1` (stereo not drawn) gave miR-21 reporter 13.5% and RXFP1 agonist -0.2%.
`O=C1c2ccccc2C(=O)C1c1ccnc2ccccc12` gave Luc counter -24.2%, gsp antag -1.5%, RXFP1 antag 9.5, miR-21 reporter -24.3%, RXFP1 agonist -4.0% and gsp agonist -18.3%.
For O=C(Nc1ccc(F)c(Cl)c1)Nc1csc2ccccc12 the results were gsp antag 35.5µM*, RXFP1 antag -39.6, miR-21 reporter 25.9%, RXFP1 agonist 0.0% and gsp agonist 8.2%[15.4 µM].
Oc1cc2c(cc1O)[C@@H]1c3ccc(O)c(O)c3OC[C@]1(O)C2 was read as Luc counter -2.8%.
`Cc1cc(C(F)F)n2nc(C(=O)Nc3cccc(Cl)c3C)nc2n1` gave miR-21 reporter -15.2% and RXFP1 agonist 4.1%.
Cc1c(C(=O)N(C)C)sc(NC(=O)c2cc([N+](=O)[O-])cc([N+](=O)[O-])c2)c1C#N was read as Luc counter -3.6%, gsp antag 39.8µM*, RXFP1 antag -0.8, miR-21 reporter -10.1%, RXFP1 agonist -0.5% and gsp agonist 8.2%.
`Cc1cc(NC(=O)c2ccc3c(c2)OCCO3)ccc1NC(=O)c1ccco1` gave Luc counter 11.2µM*, gsp antag -8.4%, RXFP1 antag 9.9, miR-21 reporter -2.2%, RXFP1 agonist 0.1% and gsp agonist -35.7%.
Screening COc1ccc(S(=O)(=O)Nc2ccccc2C(=O)Nc2nc(-c3ccc(F)cc3)cs2)cc1OC returned Luc counter -1.4%, gsp antag 35.5µM*, RXFP1 antag -28.2, miR-21 reporter inconclusive, RXFP1 agonist 4.0% and gsp agonist -6.1%[15.4 µM].
`Oc1ccccc1Nc1nc(NCc2ccccc2)c2ccccc2n1` gave Luc counter 1.2%, gsp antag inconclusive, RXFP1 antag -79.0*, miR-21 reporter inconclusive, RXFP1 agonist 0.6% and gsp agonist 1.7%[15.4 µM].
COc1cccc(NC(=O)CSc2nc3c(sc4ccccc43)c(=O)n2CCN(C)C)c1 was read as Luc counter 1.1%, gsp antag 3.9%, RXFP1 antag -64.5*, miR-21 reporter 7.6%, RXFP1 agonist 3.9% and gsp agonist -1.5%[15.4 µM].
CCOc1cc(/C=C2\SC(=O)N(c3ccc(O)cc3)C2=O)ccc1O was read as gsp antag 31.6µM*, RXFP1 antag -17.6, miR-21 reporter -13.3%, RXFP1 agonist -2.1% and gsp agonist 9.6%.
`O=C(Nc1cccnc1Cl)c1ccc(Cl)cc1` gave gsp antag 0.2%, RXFP1 antag -63.2*, miR-21 reporter -55.9%, RXFP1 agonist 0.7% and gsp agonist -8.0%.
Screening Cc1cc(C)c(/C=C/c2onc(C)c2S(=O)(=O)N2CCC(C(=O)NCc3ccccc3Cl)CC2)c(C)c1 returned RXFP1 antag 2.5, miR-21 reporter 0.5% and RXFP1 agonist -3.5%.
Screening COc1c(Cl)cc(Cl)cc1CNCCSc1nnnn1C returned miR-21 reporter -8.8% and RXFP1 agonist 5.8%.
For COc1ccccc1CN(C)C(=O)c1cc(-c2cccs2)nc2ccccc12 the results were gsp antag 39.8µM*, RXFP1 antag -22.7, miR-21 reporter 27.1%, RXFP1 agonist 5.2% and gsp agonist 16.5%.
C[C@H](NC(=O)c1nc[nH]c1C(=O)NCc1ccccc1)C(=O)OCc1ccccc1 was read as gsp antag 11.2µM*, miR-21 reporter -0.1%, RXFP1 agonist -0.7% and gsp agonist -41.0%.
`CCOC(=O)c1cccc(NC(=O)CSc2nnc(COc3ccccc3)n2CC)c1` gave Luc counter 0.6%, gsp antag inconclusive, RXFP1 antag -1.0, miR-21 reporter -2.1%, RXFP1 agonist -0.1% and gsp agonist 26.1%.
Screening CN(C)S(=O)(=O)c1cccc(NC(=O)c2ccc(COc3ccccc3)cc2)c1 returned gsp antag 31.6µM*, RXFP1 antag -9.4, miR-21 reporter inconclusive, RXFP1 agonist 5.9% and gsp agonist 0.4%.
Screening COc1cc(C(=O)NCCCc2nc3ccccc3n2CC(C)C)cc(OC)c1OC returned miR-21 reporter 4.8% and RXFP1 agonist -1.9%.
`O=C(c1cccc(NS(=O)(=O)c2ccccc2)c1)N1CCN(c2ccccc2)CC1` gave gsp antag -18.0%, RXFP1 antag -117.1*, RXFP1 agonist -0.5% and gsp agonist 23.8%[15.4 µM].
COc1ccc2nc(NC(=O)c3nc(S(=O)(=O)Cc4ccc(C)cc4)ncc3Cl)sc2c1 was read as RXFP1 antag -90.6*, miR-21 reporter inconclusive and RXFP1 agonist 2.9%.
`O=C1c2cccc3c([N+](=O)[O-])ccc(c23)C(=O)N1Cc1cccnc1` gave Luc counter 3.7%, gsp antag -14.1%, RXFP1 antag -77.4*, miR-21 reporter inconclusive, RXFP1 agonist 9.4% and gsp agonist 13.7%[15.4 µM].
COc1ccc(N(Cc2ccccc2)C(=O)CSc2nnc(Cn3nnc4ccccc43)o2)cc1 was read as Luc counter -1.5%, gsp antag 28.2µM*, RXFP1 antag 6.0, miR-21 reporter 12.8%, RXFP1 agonist -0.4% and gsp agonist 25.3%.
CN1C[C@H]2c3ccccc3Oc3ccc(Cl)cc3[C@@H]2C1 was read as RXFP1 antag -16.1.
For O=C(CCn1c(=O)c2cccn2c2ccc(F)cc21)NCCc1ccc(Cl)cc1 the results were RXFP1 antag -26.7, miR-21 reporter 3.8% and RXFP1 agonist -2.1%.
